# Screens deposited in PubChem BioAssay by Broad Institute.
# HSF1 activator: increases HSF-1 driven luciferase reporter signal; NIH3T3-HGL HSF-1 luciferase reporter, MG132, 8 h; 100% = twice DMSO control signal; activation, % at 9 µM; 1.7% of 300,000 active; AID 504408;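 active = mean replicate activation of at least 50% with a set share of replicates each reaching 50%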;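 also: 0% = median of the neutral control wells and 100% = twice that signal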
# MITF act: increases MITF-driven TRPM1 promoter luciferase signal | SK-MEL-5 TRPM1-promoter luciferase, 24 h; % of positive control, neutral wells = 0 | activation, % at 12.5 µM | 0.75% of 300,000 active | AID 588334;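 active = mean activation of at least 80% with every replicate also reaching 80%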;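 also: 0% = neutral control wells and 100% = parthenolide positive control wells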
# Wnt bcat act: activators of Wnt/beta-catenin signaling; Wnt/beta-catenin reporter cell assay, activator, plate reader; activation, % at 9.35 µM; 1.2% of 300,000 active; AID 743398; in the data active = activation above about 30%, passing the limit was not always enough;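 also: 0% = neutral control wells and 100% = positive control wells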
# esBAF inh: SWI/SNF esBAF complex inhibition. AID 602393. mouse ES cells, Bmi1-luciferase knock-in reporter, 24 h; 100% = twice the neutral-well signal. reporter increase, % at 12.5 µM. 2% of 350,000 active; in the data active = activation above about 40%;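 also: 0% = median of the plate's neutral control wells and 100% = double that signal; a rise in the Bmi1 reporter signal indicates esBAF inhibition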
# HSF1 inh: HSF1 inhibition | NIH3T3-HGL HSE-luciferase, MG132-induced, luminescence 8 h; stronger effect = lower value | activity change, negative = inhibition, % at 7.5 µM (by protocol) | 0.77% of 300,000 active | AID 2098;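 active = more than half of replicate wells show activity change below -50%, luminescence cut by over half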;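 also: luciferase reports HSF-1 transcriptional activity via heat shock element; 0% = median of DMSO wells and -100% = zero luminescence signal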
# * marks the source's active call; other numbers are inactive results; ? = inconclusive; · = no result given; ! = not confirmed by another sample. Compounds with a hit are over-represented: about 3.9% of the library has one in this group of screens.
SMILES,HSF1 activator,MITF act,Wnt bcat act,esBAF inh,HSF1 inh
CS(=O)(=O)c1ccc(-c2cccc(NC(=O)c3ccc(Br)o3)c2)nn1,-20,-16,-5,·,-2
CCCOc1ccc(NC(=O)c2cc3cc(C)ccc3[nH]2)cc1,-3,16,10,16,-1
O=C(C[C@H]1CC[C@H]2[C@@H](COC[C@@H](O)CN2Cc2ccc(Cl)cc2)O1)NCCc1ccccc1,·,·,·,2,·
Cc1cccnc1NC(=S)NC(=O)/C=C/c1ccccc1,56*,39,20,40,31
COc1ccc(S(=O)(=O)N(C)C[C@@H]2Oc3ccc(NC(=O)C4CC4)cc3C(=O)N([C@H](C)CO)C[C@@H]2C)cc1,·,·,·,-11,·
COC(=O)C[C@H]1C=C[C@@H](NC(=O)C2CC2)[C@@H](CO)O1,·,·,45*,·,·
COc1ccc(C(=O)NC(=S)Nc2ccc(CN3CCCCC3)cc2)cc1Cl,59*,13,-1,·,17
Cc1noc(C)c1NC(=O)Nc1ccc2c(c1)C(=O)N([C@H](C)CO)C[C@@H](C)[C@H](CN(C)CC1CCCCC1)OCCCC[C@@H](C)O2,·,·,·,0,·
CO[C@@H]1CN(C)C(=O)c2ccc(NS(=O)(=O)c3ccc(F)cc3)cc2OC[C@H](C)NC[C@@H]1C,·,·,·,-3,·
CCOc1ccc(-c2nc3ccccc3c(=O)o2)cc1,55*,24,16,·,24
C[C@H](CO)N1C[C@H](C)[C@@H](CN(C)Cc2ccc(C(=O)O)cc2)Oc2c(NC(=O)C3CCOCC3)cccc2C1=O,·,·,·,0,·
CSc1ccccc1N=Cc1nc(-c2ccccc2)oc1O,31,15,·,52*,23
COc1ccc(NC(=O)Nc2ccc3c(c2)C(=O)N([C@@H](C)CO)C[C@H](C)[C@@H](CN(C)C(=O)Nc2ccc4c(c2)OCO4)OCCCC[C@H](C)O3)cc1,·,·,·,-4,·
S=C(Nc1ccccc1)Nc1ccc2cn[nH]c2c1,1,38,33*,39,1
NC(=O)c1ccccc1NC(=O)/C=C/C(=O)O,?,·,8,-6,25
Cc1cc(-c2ccc3c(c2)COc2c4ccccc4nn2-3)on1,43,64,45*,6,23
C/C(=N/O)c1cccc(N2Cc3ccccc3C2)c1,5,9,9,63*,8
C[C@@H]1CN([C@H](C)CO)C(=O)c2cccc(NS(=O)(=O)c3ccc(Cl)cc3)c2O[C@H]1CN(C)S(=O)(=O)c1ccc(F)cc1,·,·,·,-1,·
CC(OC(=O)Cn1nnc2ccccc21)C(=O)NC1CCCC1 (stereo unspecified),-6,2,4,0,0
Cc1ccc(S(=O)(=O)N(C)C[C@@H]2Oc3ccc(NC(=O)Cc4cn(C)c5ccccc45)cc3CC(=O)N([C@H](C)CO)C[C@@H]2C)cc1,·,·,·,-3,·
Cc1ccc(S(=O)(=O)c2c(C)cc(C)nc2N2CCCCC2)cc1,58*,-14,0,·,23
O=C1c2ccccc2C(=O)C1c1ccc(Br)cc1,8,48,5,-1,-5
Cc1noc(C)c1NC(=O)Nc1ccc2c(c1)C(=O)N([C@@H](C)CO)C[C@H](C)[C@@H](CN(C)S(=O)(=O)c1cn(C)cn1)O2,·,·,·,-1,·
CN1CCN(C(=O)C[C@@H]2CC[C@H]3[C@@H](COC[C@H](O)CN3Cc3cccc(Cl)c3)O2)CC1,·,·,·,-7,·
COc1cccc(NC(=S)N2CCCC2)c1,57*,9,·,·,28
SMILES,HSF1 activator,MITF act,Wnt bcat act,esBAF inh,HSF1 inh
N/C(=N\OC(=O)c1cccc2ccccc12)c1cccc([N+](=O)[O-])c1,2,43,0,10,-2
CC=Cc1ccc2n(c1=O)C[C@@H]1[C@@H](CO)[C@H](C(=O)N[C@H](C)c3ccccc3)[C@H]2N1Cc1cncnc1 (mixture of isomers),·,·,·,1,·
COc1cccc(-c2nnc(N(C)C(=O)C3CCOC3)s2)c1 (stereo unspecified),17,67,12,32,9
COc1ccc2nc(N3CCN(C(=O)C4COc5ccccc5O4)CC3)sc2c1 (stereo unspecified),28,100*,-3,·,20
CCOC(=O)Cn1c(=O)oc2cc(S(=O)(=O)N3CCN(C(=O)c4ccco4)CC3)ccc21,71*,-9,-2,·,30
CN1C(=O)c2cc(NC(=O)c3ccc(F)c(F)c3)ccc2OC[C@H]2O[C@H](CC(=O)N3CCOCC3)CC[C@@H]21,·,·,·,-6,·
CC(=O)c1cc(C(=O)Nc2ccc3ccccc3c2)c(C)o1,-3,-14,-1,-3,6
Cc1ccc(C(=O)NC(=C(Cl)Cl)S(=O)(=O)c2ccc(C)cc2)cc1,28,3,·,·,21
C[C@@H]1CCCCO[C@@H](CN(C)C(=O)Nc2ccc(F)cc2)[C@@H](C)CN([C@@H](C)CO)C(=O)c2cc(N(C)C)ccc2O1,·,·,·,9,·
CC1CC(=O)N(CC(=O)NCc2ccco2)c2ccccc2S1 (stereo unspecified),61*,11,·,-5,31
O=C(CC(=O)c1cc(Cl)ccc1O)c1ccccc1,2,22,25,49*,4
C[C@@H]1CN([C@H](C)CO)C(=O)c2cc(NS(=O)(=O)c3cccs3)ccc2O[C@@H]1CN(C)Cc1ccc(Oc2ccccc2)cc1,·,·,·,-2,·
N=C1S/C(=C\c2ccco2)C(=O)N1c1nccs1,98*,9,8,40,113
CN(CCCN1CCOCC1)C(=O)c1cc(COc2ccc(F)cc2F)on1,-1,6,-4,1,-2
N/C(=N\OC(=O)CC1CCCCC1)c1ccc(Cl)cc1,7,28,22,41*,20
CCS(=O)(=O)N1CCc2nc(-c3ccccc3)sc2C1,63*,121*,39*,13,31
O=C(Nc1ccc(-c2nc3ccccc3s2)cc1)C1=COCCO1,-63,-42,·,·,-56*
COc1cccc(C(=O)NCCn2ccc3ccccc32)c1,13,·,24,71*,9
Cc1noc(C)c1S(=O)(=O)Nc1ccc2c(c1)C(=O)N([C@H](C)CO)C[C@@H](C)[C@@H](CN(C)CC1CCCCC1)O2,·,·,·,4,·
CCOC(=O)Cc1cnc(NC(=O)CSc2nc(N)cc(=O)[nH]2)s1,-8,7,-1,5,5
C=CCSc1cc(C)nc2c(-c3ccccc3)cnn12,47,12,33*,·,32
CC1CN(C(=O)CS(=O)(=O)Cc2ccccc2)CC(C)O1 (stereo unspecified),60*,-4,0,-3,17
CN1CCc2c(sc3c2C(=O)NC(c2ccco2)N3)C1 (stereo unspecified),1,9,·,4,-7
COC(=O)c1cccc(NC(=S)Nc2cccc(Cl)c2C)c1,-16,0,0,·,-7
O=C(NC(=S)Nc1ccc(Br)cn1)c1cccs1,8,22,59*,·,22
CC(OC(=O)Nc1cccc(Cl)c1)C(=O)OC1CCCCC1 (stereo unspecified),·,35,19,54*,·
